# Source: PubChem BioAssay
# E coli growth-1: bacterial growth inhibition, counter-screen for AddAB inhibitors; E. coli V3065 growth, OD600 absorbance, 18 h; inhibition, % at 11.9 µM; actives 0.27% (n = 330,000); AID 449728;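 active = inhibition above the campaign's mean inhibition across all tested compounds plus 3 SD, cut at about 9.9% in these data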;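 also: uninfected addAB+ strain grown without phage in ampicillin broth; 0% = DMSO wells and 100% = ciprofloxacin 0.95 µg/ml wells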
# E coli growth-2: E. coli growth inhibition. actives 0.21% (n = 330,000). OD600 absorbance (test concentration not listed). Escherichia coli growth, OD600, 23 h; hits give low values;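 active = OD600 absorbance below the run mean of sample wells minus 3.6 SD, in any replicate, cut at about 0.56 in these data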
# Tat export inh: inhibitors of E. coli Tat protein transport | AID 488895 | inhibition, % at 10 µM | E. coli MC4100 TorA-mCherry Tat export, fluorescence | actives 0.036% (n = 340,000);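 active = mean replicate inhibition at least 50% and at least half of replicates individually reaching 50%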;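 also: exported cargo escapes ClpAP degradation while cytoplasmic cargo is degraded and loses fluorescence; 0% = median of neutral control wells and 100% = median of NaSCN control wells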
# PfHsp90 set2: reduces growth (ATP signal) of yeast expressing P. falciparum Hsp90; S. cerevisiae expressing PfHsp90, BacTiter-Glo ATP, 48 h; yeast lacking PDR1 and PDR3 efflux regulators; inhibition, % at 9.4 µM; actives 0.32% (n = 310,000);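 active = every replicate shows inhibition above about 80%, whatever the replicate mean, limit read from the data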;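 also: 0% = DMSO neutral controls and 100% = 20 µM radicicol positive controls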
# AddAB inh: less growth of phage-infected E. coli with AddAB; E. coli expressing H. pylori AddAB, absorbance growth; inhibition, % at 11.9 µM; actives 0.29% (n = 330,000); AID 435030; in the data active = inhibition above about 12%;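 also: 0% = vehicle wells of infected cells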
# phage Ecoli inh: E. coli growth loss with phage present; growth absorbance; inhibition, % at 11.9 µM; actives 0.26% (n = 360,000); in the data active = inhibition above about 11%
# * = called active by the depositor; . = no result given. This is a sample that favours compounds with a hit; in the whole collection about 0.69% have one here.
SMILES,E coli growth-1,E coli growth-2,Tat export inh,PfHsp90 set2,AddAB inh,phage Ecoli inh
COc1ccc(N=Nc2ccc(O)c3ncccc23)cc1,7,0.7,-2,104*,3,5
COc1cccc(C=NNC(=O)CSc2ccccc2C)c1OC,.,0.69,.,.,.,.
CCN1C(=O)/C(=C2/Sc3ccccc3N2CC)SC1=Nc1ncn[nH]1,.,0.7,.,.,.,.
Cc1nnc(NS(=O)(=O)c2ccc(F)cc2)s1,.,.,2,16,.,1
Cc1cccc(N2CCN(S(=O)(=O)c3c(C)noc3/C=C/N(C)C)CC2)c1C,1,0.73,-4,111*,4,1
COCc1ccccc1C1=CC(=O)CC(c2ccc(OC)cc2)C1 (configuration not stated),.,0.66,.,.,.,.
c1ccc(Nc2nc(NCC3CCCO3)c3ccccc3n2)cc1 (configuration not stated),1,0.47*,-21,21,2,1
NC(=S)n1[nH]c(-c2ccc([N+](=O)[O-])cc2)c(N=Nc2ccc(O)cc2)c1=O,17*,0.7,-8,.,11,5
CC(=O)OCC1=C(C(=O)O)N2C(=O)[C@@H](NC(=O)CSc3ccncc3)[C@H]2SC1,.,0.22*,-8,20,.,6
O=C1C2C3C=CC(CNS(=O)(=O)c4ccccc4[N+](=O)[O-])(O3)C2C(=O)N1c1ccccc1 (configuration not stated),0,0.7,2,111*,2,6
Cc1cccc(Nc2nc(N)c([N+](=O)[O-])c(N3CC(C)CC(C)C3)n2)c1 (configuration not stated),0,0.67,10,101*,-1,1
CCCCCC(=O)NNC(=S)NC(C)=O,0,0.48*,-2,-2,-2,-8
O=c1cc(CSc2ccc(Cl)cc2)nc(-c2ccccn2)[nH]1,-6,.,4,105*,-1,-3
COc1cc(C=NN=C(N)N)ccc1OCc1ccc(Cl)cc1,.,0.51*,.,.,.,.
Cc1cc(C)cc(N2C(=O)C=CC2=O)c1,.,0.61,8,108*,.,0
NC1=NCC(c2ccccc2)N1CCCCC1CCCCC1 (configuration not stated),.,0.59,.,.,.,.
Cc1cnc(C=NNC(N)=S)c2cccc(N)c12,.,.,1,-16,.,2
CC(C)(C)C(=O)NCC12C=CC(O1)C1C(=O)N(c3ccccc3)C(=O)C12 (configuration not stated),-1,0.68,-2,104*,1,2
CCCCCCn1ccc(=N)cc1,-1,0.77,3,11,4,1
N/C(=N\N=Cc1ccc(F)cc1)NN=Cc1ccc(F)cc1,.,0.42*,.,.,.,.
O=C(Nc1ccc(Cl)cc1Cl)c1cccc(N2C(=O)C=CC2=O)c1,0,0.7,3,107*,0,1
CCN(Cc1ccccc1)c1ccc(/C=N/N2CCOCC2)cc1,2,.,-6,-8,-1,3
O=[N+]([O-])c1ccc(N2N=C(c3ccccc3)CC2c2ccccc2O)cc1 (configuration not stated),.,.,1,108*,.,2
CN1/C(=C/c2cc[n+](C)c3ccccc23)C=Cc2ccccc21,.,0.34*,-161,34,.,.
Cc1ccc2ccc(C(Nc3ccccn3)c3ccccc3)c(O)c2n1 (configuration not stated),-3,0.8,-3,-8,3,8
SMILES,E coli growth-1,E coli growth-2,Tat export inh,PfHsp90 set2,AddAB inh,phage Ecoli inh
CC(CCN1C(Nc2ccccc2)=NCC1Cc1ccccc1)c1ccccc1 (configuration not stated),.,0.7,.,.,.,.
C=CCNC(=S)NN=C(C)c1ccccn1,.,0.53*,.,.,.,.
CN1CCN(C2=Cc3cc(Cl)ccc3Sc3cc(F)ccc32)CC1,-2,0.36*,-2,-5,1,3
CC(=O)NC(c1cc(F)c2cccnc2c1O)C1CC1 (configuration not stated),-2,0.68,16,.,-4,0
O=C(C1=CC(C2CCCCC2)CC(OCc2ccc(CO)cc2)O1)N1CCOCC1 (configuration not stated),.,0.73,.,.,.,.
CC(C)=CCc1c(O)ccc(C2COc3c(CC=C(C)C)c(O)cc(O)c3C2=O)c1O (configuration not stated),-1,0.69,18,106*,2,2
CCCCCCCCC(=O)N1CCN(c2cc3c(cc2F)c(=O)c(C(=O)O)cn3CC)CC1,3,0.42*,8,-7,-1,0
CC(C)CC1(C(=O)O)NC(c2ccccc2O)C2C(=O)N(C(C)C)C(=O)C21 (configuration not stated),-2,0.78,1,-17,0,3
OCCCn1c(C2CCCN2c2nc(-c3ccc(Cl)cc3)cs2)nc2cc(Cl)c(Cl)cc21 (configuration not stated),-2,0.73,-15,-17,1,5
COc1ccc2c(c1)/C(=C/c1cc(OC)c(OC)c(OC)c1)C(=O)N2,.,.,6,-7,.,1
O=C(COc1ccc(Cl)cc1Cl)NNC(=S)NC(=O)c1ccco1,-8,0.65,-1,-17,-7,-4
C=CC1=C(C(=O)O)N2C(=O)C(NC(=O)C(=NOCC(=O)O)c3csc(N)n3)C2SC1 (configuration not stated),.,0.062*,.,.,.,.
Fc1ccc(NC(=S)Nc2ccc(F)c(Cl)c2)cc1Cl,0,0.49*,-9,-15,2,.
O=[N+]([O-])/C=C/c1cc2ccccc2[nH]1,-1,0.5*,1,10,-1,3
O=C(CSc1cccc[n+]1[O-])c1cc(Cl)ccc1Cl,-1,0.12*,1,-5,5,0
O=C1c2cc(F)ccc2-n2c1nc1ccccc1c2=O,-4,.,-3,90*,-3,2
NC(=S)NN=Cc1ccc2c(c1)OCCO2,.,0.64,.,.,.,.
O=C(Nc1ccccc1N1CCOCC1)c1ccc([N+](=O)[O-])o1,5,0.68,-6,109*,3,2
CO[C@H]1C=CO[C@@]2(C)Oc3c(C)c(O)c4c(O)c(c5c(c4c3C2=O)NC2(CCN(CC(C)C)CC2)N=5)=NC(=O)C(C)=CC=C[C@H](C)[C@H](O)[C@@H](C)[C@@H](O)[C@@H](C)[C@H](OC(C)=O)[C@@H]1C,102*,.,.,.,100*,.
CCCCNc1c(-c2ccc(OC)c(Sc3ccc(OC)cc3)c2)nc2cnccn12,0,0.74,-4,22,0,2
Cc1ccc2c(c1)C(=O)C(=O)N2Cc1ccc(C(F)(F)F)cc1,3,0.62,3,150*,2,4
COc1ccc(-c2cc(C(=O)N3CCN(c4ncccn4)CC3)c3ccccc3n2)c(OC)c1,-1,0.74,3,-16,5,1
Cc1ccsc1C(=O)Nc1nnc(-c2ccco2)o1,-1,0.41*,7,-17,3,11
